The results in this text go back to PubChem BioAssay (EPA / NIEHS).

Assay [1] in a line: ATG_CRE_CIS: Attagene CIS-FACTORIAL HepG2 Assay for human cAMP Responsive Element (CRE) binding protein 3 (AID 2282926). Conditions: HepG2 CRE cis-reporter, Attagene multiplexed mRNA; actives raise or lower the signal. In a few lines: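 Capillary electrophoresis of 6-FAM-labelled, HpaI-digested PCR products quantified reporter transcripts. These came from HepG2 transiently transfected with cis-element reporters and exposed to test chemicals for 24 hours, with DMSO defining baseline activity.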

Assay [2] addresses CCAAT/enhancer-binding protein beta (Homo sapiens) (UniProt P17676). Briefly: ATG_C_EBP_CIS: Attagene CIS-FACTORIAL HepG2 Assay for human CCAAT/Enhancer Binding Protein (C/EBP) beta (AID 2282927). Conditions: HepG2 Attagene cis-factorial transcription factor reporter; actives raise or lower the signal. In a few lines:
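Following a 24 h incubation with test chemical, transfected HepG2 cells yielded RNA whose reporter transcripts were quantified by RT-PCR and fluorescent capillary electrophoresis, with DMSO serving as baseline for bidirectional fitting.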

Assay [3] in a line: ATG_CMV_CIS: Attagene CIS-FACTORIAL HepG2 Assay for human CMV (Internal Marker) (AID 2282928).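 Also: endpoint acts as a background internal control marker rather than a target.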 To be noted: HepG2 CMV promoter reporter, transcription factor profiling; actives raise or lower the signal. Summed up:
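Readout: fluorescent reporter cDNA fragments separated by capillary electrophoresis after RT-PCR and HpaI cut. Cells: HepG2 carrying transfected cis-promoter reporter constructs, dosed 24 h. Endpoint serves as background internal-marker control, fit bidirectionally versus DMSO.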

The nature of assay [4]: ATG_DR4_LXR_CIS: Attagene CIS-FACTORIAL HepG2 Assay for human Liver X Receptor (LXR), DR4 submotif (AID 2282929). To be noted: HepG2 Attagene DR4 cis-reporter, mRNA transcription; actives raise or lower the signal. In a few lines:
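After transient transfection with multiplexed cis-promoter reporter units, HepG2 cells received test chemicals for 24 h. Reporter mRNA induction, detected by fluorescence after RT-PCR and capillary electrophoresis, was scored relative to DMSO.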

The target in assay [5] is Aryl hydrocarbon receptor (Homo sapiens) (UniProt P35869). Briefly: ATG_Ahr_CIS: Attagene CIS-FACTORIAL HepG2 Assay for human Aryl Hydrocarbon Receptor (Ahr) (AID 2282930). To be noted: HepG2 AhR cis-factorial reporter transcription; actives raise or lower the signal. Summed up:
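Values derive from bidirectional fitting against DMSO negative control. Underlying signal: cis-element reporter mRNA in transiently transfected HepG2, harvested 24 h post-dose and measured by RT-PCR plus capillary electrophoresis.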

A short description of assay [6]: ATG_AP_1_CIS: Attagene CIS-FACTORIAL HepG2 Assay for human Activator Protein 1 (AP-1) (AID 2282931). Conditions: HepG2 Attagene cis-factorial AP-1 reporter mRNA; actives raise or lower the signal. In a few lines: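 After 24 h incubation with test chemical, RNA from transfected HepG2 cells was reverse-transcribed, amplified, fluorescently labelled and digested before capillary electrophoresis. Reporters were driven by cis-regulatory promoters; activity fitted bidirectionally versus DMSO.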

Assay [7] can be described thus: ATG_AP_2_CIS: Attagene CIS-FACTORIAL HepG2 Assay for human Activator Protein 2 (AP-2) (AID 2282932). Conditions: HepG2 AP-2 cis-reporter, Attagene transcription factor profiling; actives raise or lower the signal. Summed up:
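Assay in transfected HepG2 with promoter-regulated reporters, 24 h incubation after dosing. Signal is reporter mRNA fluorescence (RT-PCR, capillary electrophoresis), analysed for both increases and decreases relative to DMSO controls.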

Assay [8] can be described thus: ATG_BRE_CIS: Attagene CIS-FACTORIAL HepG2 Assay for human Bone Morphogenetic Protein (BMP) Response Element (BRE) (AID 2282933). To be noted: HepG2 BMP response element reporter, Attagene transcription factor profiling; actives raise or lower the signal. In a few lines: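 Endogenous transcription factor activity read in transiently transfected HepG2 cells after 24 h chemical exposure. Bidirectional curve fitting against DMSO; readout is reporter transcript level by RT-PCR with capillary electrophoresis of labelled products.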

Assay [9] addresses Transcription factor E2F1 (Homo sapiens) (UniProt Q01094). Briefly: ATG_E2F_CIS: Attagene CIS-FACTORIAL HepG2 Assay for human E2F Transcription Factor 1 (AID 2282935). Conditions: HepG2 Attagene cis-reporter, E2F reporter RNA transcripts; actives raise or lower the signal. In a few lines: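 In this cis-factorial format, endogenous factor activity drives transfected reporters in HepG2; transcripts collected at 24 h are quantified by fluorescence after RT-PCR and capillary separation.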

Assay [10] in a line: ATG_M_61_CIS: Attagene CIS-FACTORIAL HepG2 Assay for M61 Transcription Factor (Internal Marker) (AID 2282937). Conditions: HepG2 Attagene CIS-FACTORIAL M61 internal marker reporter; actives raise or lower the signal. In a few lines:
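Using transiently transfected HepG2 liver cells, reporter transcript levels were assessed 24 h post-dosing by RT-PCR and capillary electrophoresis. Changes in either direction were fitted relative to DMSO controls.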

Assay [11] in a line: ATG_EGR_CIS: Attagene CIS-FACTORIAL HepG2 Assay for human Early Growth Response 1 (EGR1) (AID 2282938). Conditions: HepG2 Attagene CIS-FACTORIAL EGR reporter mRNA; actives raise or lower the signal. In a few lines: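 Fluorescent capillary-electrophoresis signal of reporter cDNA fragments serves as read-out. HepG2 cells bear transiently transfected cis-promoter reporter units and are exposed 24 h; gain- or loss-of-signal is fitted against DMSO.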

The nature of assay [12]: ATG_M_19_CIS: Attagene CIS-FACTORIAL HepG2 Assay for M19 Transcription Factor (Internal Marker) (AID 2282939). To be noted: HepG2 Attagene CIS-FACTORIAL M19 internal marker reporter; actives raise or lower the signal. In a few lines:
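Internal marker readout, fitted in both directions against DMSO, from HepG2 cells carrying transfected cis-element reporter constructs; RT-PCR and capillary electrophoresis of reporter mRNA after 24 h exposure.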

A short description of assay [13]: ATG_Ets_CIS: Attagene CIS-FACTORIAL HepG2 Assay for human Erythroblast Transformation Specific (ETS) (AID 2282941). To be noted: HepG2 ETS cis-reporter transcription, actives raise or lower the signal. In a few lines:
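RT-PCR/capillary electrophoresis fluorescence read-out of reporter mRNA; HepG2 transient multi-reporter transfection; 24 h compound exposure; gain or loss of signal fitted bidirectionally relative to DMSO.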

Assay [14] deals with Hepatocyte nuclear factor 3-beta (Homo sapiens) (UniProt Q9Y261). Briefly: ATG_FoxA2_CIS: Attagene CIS-FACTORIAL HepG2 Assay for human Forkhead box A2 (FOXA2) (AID 2282942). Conditions: HepG2 cis-reporter transcription factor activity, 24 h; actives raise or lower the signal. In a few lines: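 Fluorescence signal of reporter cDNA fragments, separated by capillary electrophoresis, reflects endogenous transcription factor activity in transfected HepG2 after 24 h. Both increases and decreases fitted against DMSO.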
Chain of Hepatocyte nuclear factor 3-beta (Homo sapiens) (Q9Y261 whole entry, looked up, the tested form may be a part): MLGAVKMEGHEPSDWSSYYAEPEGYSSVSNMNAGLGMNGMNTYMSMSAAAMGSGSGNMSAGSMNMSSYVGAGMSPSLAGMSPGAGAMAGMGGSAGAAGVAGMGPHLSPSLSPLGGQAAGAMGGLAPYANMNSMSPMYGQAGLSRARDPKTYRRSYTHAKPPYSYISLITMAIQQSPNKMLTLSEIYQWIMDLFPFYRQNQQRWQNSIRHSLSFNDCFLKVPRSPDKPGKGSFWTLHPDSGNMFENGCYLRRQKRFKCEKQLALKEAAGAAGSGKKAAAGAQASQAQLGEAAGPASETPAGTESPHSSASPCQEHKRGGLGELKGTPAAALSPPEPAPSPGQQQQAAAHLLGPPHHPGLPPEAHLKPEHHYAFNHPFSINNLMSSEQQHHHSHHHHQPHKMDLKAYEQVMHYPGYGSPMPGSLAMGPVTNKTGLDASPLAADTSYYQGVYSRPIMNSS

Assay [15] can be described thus: ATG_FoxO_CIS: Attagene CIS-FACTORIAL HepG2 Assay for human Forkhead box O (FoxO) (AID 2282943). Conditions: HepG2 Attagene cis-reporter, FoxO element, mRNA; actives raise or lower the signal. Summed up:
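Values reflect reporter mRNA induction or loss in HepG2 cells 24 h post-dosing, fitted bidirectionally with DMSO as negative control and baseline. Detection used RT-PCR and fluorescence capillary electrophoresis.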

Assay [16] can be described thus: ATG_GATA_CIS: Attagene CIS-FACTORIAL HepG2 Assay for human GATA Binding Protein (AID 2282944). Conditions: HepG2 GATA cis-element reporter, Attagene multiplex mRNA; actives raise or lower the signal. In a few lines:
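Reporter transcripts from a GATA cis-regulated unit, among multiplexed reporters in transfected HepG2 cells, were measured by RT-PCR with capillary electrophoresis after 24 h dosing. Induction or loss scored relative to DMSO.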

Assay [17] can be described thus: ATG_GLI_CIS: Attagene CIS-FACTORIAL HepG2 Assay for human Zinc Finger Protein GLI1 (AID 2282945). Conditions: HepG2, Attagene cis-factorial reporter mRNA, GLI element; actives raise or lower the signal. Summed up: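 HepG2 cells transiently transfected with cis-promoter multiplexed reporter units report endogenous transcription factor activity. After 24 h chemical exposure, reporter mRNA was quantified by RT-PCR, 6-FAM labelling, HpaI digestion and capillary electrophoresis, with bidirectional fitting against DMSO.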

Assay [18] in a line: ATG_E_Box_CIS: Attagene CIS-FACTORIAL HepG2 Assay for human Enhancer Box (E-box) (AID 2282936). Conditions: HepG2 E-box cis-reporter transcription, actives raise or lower the signal. Summed up: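 Measured 24 h post-dosing in HepG2 cells transfected with multiple cis-regulated reporter units, signal being reporter mRNA induction detected by fluorescent RT-PCR with capillary electrophoresis; gain or loss fitted against DMSO.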

The nature of assay [19]: ATG_ERE_CIS: Attagene CIS-FACTORIAL HepG2 Assay for Estrogen Response Element (ERE) (AID 2282940). To be noted: HepG2 ERE cis-reporter, Attagene RNA transcript; actives raise or lower the signal. Summed up: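 After 24 h compound treatment, RNA from transfected HepG2 cells was reverse-transcribed, reporter cDNA PCR-amplified, FAM-labelled, HpaI-cut and resolved by capillary electrophoresis. ERE-driven cis reporter transcripts reflect endogenous factors; gain or loss scored against DMSO.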

Activity calls are given as the source filed them. The calls were made as follows: active = hit-call score of the fitted dose curve at least 0.9, where 1 is the maximum; inactive = score below 0.9.

Chain of Transcription factor E2F1 (Homo sapiens) (Q01094 whole entry, looked up): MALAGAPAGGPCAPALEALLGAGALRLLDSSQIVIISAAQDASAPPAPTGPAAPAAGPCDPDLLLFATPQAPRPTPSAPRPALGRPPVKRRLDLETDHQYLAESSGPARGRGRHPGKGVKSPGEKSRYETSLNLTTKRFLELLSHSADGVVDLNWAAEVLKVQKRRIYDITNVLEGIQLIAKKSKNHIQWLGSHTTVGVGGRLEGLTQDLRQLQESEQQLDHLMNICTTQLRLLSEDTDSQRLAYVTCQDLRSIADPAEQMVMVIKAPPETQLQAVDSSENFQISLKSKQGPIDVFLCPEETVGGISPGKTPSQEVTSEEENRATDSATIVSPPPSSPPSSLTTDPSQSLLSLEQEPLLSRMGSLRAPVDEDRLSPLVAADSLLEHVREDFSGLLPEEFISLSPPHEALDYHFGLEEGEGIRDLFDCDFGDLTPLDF
Chain of CCAAT/enhancer-binding protein beta (Homo sapiens) (P17676 whole entry, looked up): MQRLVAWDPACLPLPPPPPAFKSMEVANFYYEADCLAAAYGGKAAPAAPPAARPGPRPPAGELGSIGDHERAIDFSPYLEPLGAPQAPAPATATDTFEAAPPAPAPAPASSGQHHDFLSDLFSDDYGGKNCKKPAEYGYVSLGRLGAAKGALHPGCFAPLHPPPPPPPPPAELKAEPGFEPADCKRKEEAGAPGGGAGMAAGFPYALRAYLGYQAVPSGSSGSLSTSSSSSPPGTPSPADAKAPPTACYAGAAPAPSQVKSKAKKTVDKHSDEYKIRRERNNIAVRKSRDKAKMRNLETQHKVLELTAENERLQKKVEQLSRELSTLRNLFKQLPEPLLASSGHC
Chain of Aryl hydrocarbon receptor (Homo sapiens) (P35869 whole entry, looked up): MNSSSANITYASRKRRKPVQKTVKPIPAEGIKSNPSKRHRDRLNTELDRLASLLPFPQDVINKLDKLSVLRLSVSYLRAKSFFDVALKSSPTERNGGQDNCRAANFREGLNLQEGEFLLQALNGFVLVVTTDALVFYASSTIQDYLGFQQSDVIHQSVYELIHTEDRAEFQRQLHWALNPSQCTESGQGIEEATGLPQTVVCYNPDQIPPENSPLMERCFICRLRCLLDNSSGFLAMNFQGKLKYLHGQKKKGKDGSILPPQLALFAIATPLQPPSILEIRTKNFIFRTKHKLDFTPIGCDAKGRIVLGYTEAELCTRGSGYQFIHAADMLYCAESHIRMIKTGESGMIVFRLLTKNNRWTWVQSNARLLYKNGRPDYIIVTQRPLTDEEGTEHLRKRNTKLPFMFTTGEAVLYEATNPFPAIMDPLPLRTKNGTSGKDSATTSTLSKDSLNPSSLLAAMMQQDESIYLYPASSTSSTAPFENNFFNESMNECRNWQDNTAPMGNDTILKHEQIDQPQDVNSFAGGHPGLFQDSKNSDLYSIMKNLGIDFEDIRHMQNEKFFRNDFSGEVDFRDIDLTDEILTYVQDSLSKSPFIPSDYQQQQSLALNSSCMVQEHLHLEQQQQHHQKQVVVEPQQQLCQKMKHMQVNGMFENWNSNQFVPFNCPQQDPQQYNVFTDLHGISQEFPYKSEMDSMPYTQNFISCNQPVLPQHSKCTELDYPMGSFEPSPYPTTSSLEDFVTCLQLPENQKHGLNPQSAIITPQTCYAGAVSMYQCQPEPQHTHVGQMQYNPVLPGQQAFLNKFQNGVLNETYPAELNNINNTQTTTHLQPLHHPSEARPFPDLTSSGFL

For `CNCCO`, the compound was called inactive in assay [1], in [2], in assay [3], in assay [4], in [5] and in assay [6]. Further, the outcome in [7], in assay [8], in assay [9], in [10], in assay [11] and in assay [12] was inactive. The compound was called inactive in assay [13], in assay [14], in assay [15], in assay [16] and in assay [17].

For the compound `O=S(=O)(O)c1ccc(O)c2ncccc12`, the outcome in assay [1], in assay [2], in [3], in [4], in assay [6] and in [7] was inactive. The compound was called inactive in [8], in assay [18], in assay [10], in assay [11], in [19] and in [13]. In addition, the compound was called inactive in assay [14], in [15] and in assay [17]. In assay [5], the AC50 is 37.5 µM (active).

As to `C=CC(C)(O)CCC=C(C)CCC=C(C)C` (stereo not given), the AC50 in [1] is 126 µM (active); in assay [2] it was 137 µM (active); in assay [3] it was 183 µM (active); in [5] it was 51 µM (active); in assay [6], 154 µM (active); in [7], 161 µM (active). The half-maximal activity concentration (AC50) was 131 µM (active) in assay [18]; 166 µM (active) in [10]; 100 µM (active) in assay [11]; 176 µM (active) in assay [12]; 164 µM (active) in assay [13]; 178 µM (active) in assay [17]. The compound was classed as inactive in assay [4], in [8], in [14], in assay [15] and in [16].

Consider `CC(=O)Nc1ccc(CC(=O)O)cc1`, for which the compound was classed as inactive in assay [1], in assay [2], in [3], in assay [4], in assay [5] and in assay [6]. Also, the call in assay [7], in [8], in assay [9], in [18], in assay [11] and in assay [12] was inactive. In addition, the compound was classed as inactive in assay [13], in [15], in assay [16] and in assay [17].

For `CC(C)C1CCC(O)CC1` (stereo not given), the outcome in assay [1], in [2], in [3], in assay [4], in [5] and in assay [6] was inactive. The outcome in assay [7], in assay [8], in assay [18], in assay [11], in [13] and in assay [14] was inactive. Further, the compound was classed as inactive in assay [15], in assay [16] and in assay [17].

On to `CC(=O)O[C@H](CC(=O)[O-])C[N+](C)(C)C`, for which the result in assay [1], in assay [2], in assay [3], in [4], in [5] and in [6] was inactive. Also, the call in [7], in [8], in assay [9], in assay [18], in assay [11] and in assay [12] was inactive. Also, the compound was classed as inactive in assay [13], in assay [14], in [15], in [16] and in [17].

In the case of `O=Nc1ccc(Nc2ccccc2)cc1`, the outcome in assay [1], in assay [6], in assay [7], in assay [8], in assay [10] and in assay [12] was inactive. Moreover, the compound was called inactive in [19], in assay [13], in assay [15] and in [16]. For the same compound, the AC50 in [2] is 8.78 µM (active); in [3] it was 8.52 µM (active); in assay [4], 25.3 µM (active); in assay [5] it was 33.4 µM (active); in [18] it was 9.04 µM (active); in [11] it was 37.7 µM (active). In addition, the AC50 in assay [14] is 47.9 µM (active).

A word on the AC50: it is the midpoint of the concentration-response curve, whichever way the signal moves.
